Assay outcomes deposited in PubChem BioAssay by Sanford-Burnham Center for Chemical Genomics.
Sampled rows, rich in hits. Any-hit rate of the full collection: about 2.6%.
PHOSPHO1 block: inhibitors of human PHOSPHO1 phosphatase; recombinant PHOSPHO1, absorbance phosphatase assay; 1.1% of 290,000 active; AID 1565; inhibition, % at 13.3 µM; Q8TCT1; in the data active means inhibition above about 60%
Target sequence (Q8TCT1 whole entry, looked up): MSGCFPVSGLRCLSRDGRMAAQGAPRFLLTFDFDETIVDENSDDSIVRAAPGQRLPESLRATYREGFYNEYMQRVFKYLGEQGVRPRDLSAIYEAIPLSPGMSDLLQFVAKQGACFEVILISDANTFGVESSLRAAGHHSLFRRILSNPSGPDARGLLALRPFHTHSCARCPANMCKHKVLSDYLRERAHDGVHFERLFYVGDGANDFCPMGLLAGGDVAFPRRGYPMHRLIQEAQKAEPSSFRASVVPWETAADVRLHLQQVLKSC
A3A deaminase: inhibitors of human APOBEC3A DNA deaminase | P31941 | recombinant A3A, FAM/TAMRA ssDNA deamination fluorescence | inhibition, % at 20 µM | 0.41% of 330,000 active | AID 493011;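 active means at least 40% inhibition at 20 µM here, with at most 30% in a related deaminase screen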
Target sequence (P31941 whole entry, looked up): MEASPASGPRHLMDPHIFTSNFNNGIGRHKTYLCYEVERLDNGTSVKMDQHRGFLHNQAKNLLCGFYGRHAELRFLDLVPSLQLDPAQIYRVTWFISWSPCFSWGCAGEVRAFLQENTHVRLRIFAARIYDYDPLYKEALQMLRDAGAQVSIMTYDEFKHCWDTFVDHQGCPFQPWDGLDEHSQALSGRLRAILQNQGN
eIF4H inh: inhibitors of RNA binding by human eIF4H | Q15056 | eIF4H fluorescence polarization binding assay | inhibition, % at 35 µM | 0.94% of 290,000 active;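 further: calls also rest on retests at 20 µM and on dose response follow-up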
PABP polyA inh: PABP-poly(A) binding inhibition. P11940. PABP-poly(A) RNA binding, fluorescence polarization. calls only at 35 µM. 1% of 290,000 active. AID 2014;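 further: calls also rest on retests at 20 µM and on dose response follow-up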
MLLE-PAM2 inh: inhibitors of microRNA-mediated deadenylation, human PABP1 MLLE binding; P11940; GST-MLLE / FITC-PAM2 fluorescence polarization; inhibition, % at 20 µM; 0.36% of 360,000 active; in the data active means inhibition above about 35%, passing the limit was not always enough
APOBEC3G inh: blocks human APOBEC3G single-stranded DNA deamination | 0.28% of 330,000 active | recombinant A3G, ssDNA deamination FAM/TAMRA fluorescence | inhibition, % at 20 µM | Q9HC16;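 active means inhibition of at least 40% at 20 µM, with no more than 30% in the related APOBEC3A deaminase screen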
A number is an active result; n = inactive; u = inconclusive; x = not tested or not shown; + = active, no number. Unless noted, how the calls were made is not given here.

SMILES	PHOSPHO1 block	A3A deaminase	eIF4H inh	PABP polyA inh	MLLE-PAM2 inh	APOBEC3G inh
COc1ccc(CCNC(=O)Nc2nnc([C@@H]3C[C@H](O)[C@@H](CO)O3)s2)cc1OC	x	x	x	x	n	x
Cc1ccc(NC(=S)Nc2ccc3[nH]c(=O)[nH]c3c2)cc1C	n	n	n	n	42.8	n
CC1=NN(c2ccccc2)C(=O)/C1=C/c1ccc(-c2ccc(C)c(C(=O)O)c2)o1	x	n	x	x	x	n
Cc1cc(NC(=O)CSc2nc(-c3ccccc3)nc3c2c(=O)n(C)c(=O)n3C)no1	n	n	n	n	n	n
COc1ccc(N=Nc2nc3cc(Br)c(Br)cc3n2C)c(OC)c1	72	x	u	n	n	x
COc1ccc(CNc2nc3ccccc3n2C)c(OC)c1	n	n	n	n	n	n
Cn1nc(C(=O)NNC(=O)C(CCC(N)=O)NS(=O)(=O)c2ccc(Cl)cc2)c2ccccc2c1=O (stereo not given)	x	n	x	x	n	n
Cc1ncc([N+](=O)[O-])n1CCO	n	n	5.6	n	n	n
O=C(N/N=C/c1cccn1-c1cccc(C(=O)O)c1)Nc1ccccc1	n	n	u	+	n	n
COc1ccc(NC(=O)/C(C#N)=C/c2ccc(-c3ccccc3C(=O)O)o2)cc1	n	n	n	n	n	n
O=C1C(NS(=O)(=O)c2cccs2)=C(N2CCN(c3cccc(Cl)c3)CC2)C(=O)c2ccccc21	n	n	2.3	+	n	n
Cn1cc(/C=N\O)nc2c(=O)n(-c3ccccc3)c(=O)nc1-2	n	n	n	n	37	n
CCn1c(SCC(=O)Nc2ccc(N(C)C)cc2)nnc1-c1cccc(C)c1	78.9	n	n	n	n	n
C[C@@H]1CN([C@H](C)CO)S(=O)(=O)c2ccc(-c3ccc(C#N)cc3)cc2O[C@H]1CN(C)C(=O)Nc1cc(F)ccc1F	x	x	x	x	n	x
COC(=O)C(C(=O)OC)=C(/C=C/N(C)C)N(C)C	n	n	n	n	n	n
O=c1nc(Nc2ccccc2)oc2ccccc12	n	n	n	n	n	n
Cc1ccc(C(O)c2ncc(-c3ccccc3Cl)[nH]2)cc1 (stereo not given)	x	x	x	x	n	x
O=C(Cc1ccccc1)NNC(=S)NC(=O)c1cccs1	86	n	n	n	n	n
Clc1cccc(-c2nn3c(Cn4cnc5ccccc54)nnc3s2)c1	n	n	n	n	n	n
COc1ccc2nc(-n3c(O)c(C4=c5ccccc5=NC4=O)[nH]c3=S)sc2c1	n	x	61.5	+	n	x
CCOc1ccc2nc3cc(N=Nc4ccc(N)nc4N)ccc3c(N)c2c1	x	x	x	x	82	x
COc1ccc(CCNC(=O)C2CCN(S(=O)(=O)c3ccc(F)cc3)CC2)cc1	n	n	n	n	n	n
CC(=C/c1ccccc1)/C=N/n1c(C)n[nH]c1=S	n	n	n	n	n	n
O=C(CSc1nc(=O)n(CCN2CCOCC2)c2c1CCCC2)Nc1ccc(F)cc1F	x	n	x	x	n	n
COCCn1c(N)c(N(Cc2ccccc2)C(=O)CSCC(=O)Nc2ccc(OC)cc2)c(=O)[nH]c1=O	x	n	x	x	n	n
SMILES	PHOSPHO1 block	A3A deaminase	eIF4H inh	PABP polyA inh	MLLE-PAM2 inh	APOBEC3G inh
Cc1ccc(N2C(=S)N=C(Nc3ccccc3C)C23CCOC(C)(C)C3)cc1 (stereo not given)	70	n	n	n	n	n
Cc1ccc(S(=O)(=O)N2CN(Cc3ccco3)c3nc4ccccc4nc32)cc1	n	n	u	+	n	n
CCOC(=O)c1cnc(-n2[nH]c(C)cc2=O)[nH]c1=O	n	n	100	+	n	n
CN1OC[C@@H]2CN[C@H](c3ccc(-c4cccc(F)c4)cc3)C[C@@H]21	x	x	x	x	n	x
CC1=C([N+](=O)[O-])C(c2ccccc2Cl)NC(=O)N1 (stereo not given)	n	n	n	n	n	n
Cc1ccccc1-c1nc2c3ccccc3nc(=S)n2[nH]1	n	x	n	n	n	x
C[C@H](CO)N1C[C@H](C)[C@@H](CN(C)Cc2ccncc2)Oc2ccc(NC(=O)CCCCCC(=O)Nc3ccccc3N)cc2C1=O	x	n	x	x	n	n
Cc1nn(CCOc2ccccc2)c(=O)n1-c1ccccc1	62	n	n	n	n	n
COc1ccc(NC(=O)CSc2nnc(NC(C)=O)s2)c([N+](=O)[O-])c1	n	n	n	n	36.8	n
O=C(OCc1c(-c2ccccc2)ncc2ccccc12)N1CCOCC1	x	n	x	x	n	n
Oc1ccc2ccccc2c1/C=N/c1nc2c(s1)CCCC2	76	n	n	n	n	n
CCc1sc(C(=O)Nc2cccc(-n3cnnn3)c2)cc1C	x	n	x	x	n	n
CS(=O)(=O)Nc1nc2n(n1)C(c1ccccc1)C=C(c1ccc(Br)cc1)N2 (stereo not given)	n	n	76	+	n	n
CNc1c(NS(=O)(=O)c2ccc(C3CCCCC3)cc2)c(=O)oc2ccccc12	n	n	n	n	n	n
O=C(O)c1n[nH]c2c1CC(C1CCCCC1)CC2 (stereo not given)	x	n	x	x	n	n
O=C(CN1CCOCC1)N/N=C/c1ccccc1	60.0	n	n	n	n	n
CC(=O)N1CCN(C(=S)c2ccc(-c3ccc(Cl)cc3)o2)CC1	74	n	n	n	n	n
Oc1cc2ccccc2cc1-c1n[nH]c(=S)o1	96	n	n	n	n	n
CCn1c(SCC(=O)N2CCN(c3ccc(F)cc3)CC2)nc2ccccc2c1=O	n	n	n	n	n	n
COc1ccc(NC(=O)c2cc3c(s2)CCC3)cc1S(=O)(=O)N1CCOCC1	n	n	100	n	n	n
CC1=C(C#N)c2nc(N)c(C#N)c(C)c2/C1=C\c1ccc(OCC(=O)O)c(Cl)c1	71.4	n	n	n	n	n
O=[N+]([O-])C(/C=C(\Cl)[N+](=O)[O-])=C1N(Cc2ccc(Cl)nc2)CCN1Cc1ccc(Cl)nc1	n	n	u	+	n	n
CC(=O)Nc1cc(NC(C)=O)cc(C(=O)N2CCCC3CCCCC32)c1 (stereo not given)	n	n	79	+	n	n
Oc1cccc(Nc2c3ccccc3nc3ccccc23)c1	60.8	n	u	u	n	n
CCCCN1C(=O)/C(=C2\SC(N3CCCCC3)=NC2=O)c2ccccc21	n	n	n	n	40	n
SMILES	PHOSPHO1 block	A3A deaminase	eIF4H inh	PABP polyA inh	MLLE-PAM2 inh	APOBEC3G inh
O=C(NC(=S)NNS(=O)(=O)c1ccccc1)c1ccccc1[N+](=O)[O-]	n	n	n	n	45	n
CN1C(=O)N(C)C2(c3ccccc3)Nn3c(s/c(=C/c4ccco4)c3=O)=NC12c1ccccc1 (stereo not given)	n	n	n	+	n	n
Cc1ccc(N(CC(N)=O)C2SC(=O)N(C)C2=O)cc1 (stereo not given)	n	n	n	n	n	n
Cc1[nH]c2c(C)cccc2c1CC(=O)O	n	n	7.2	n	n	n
CCOC(=O)C(C)N1C(=O)S/C(=C\c2ccc(-c3ccccc3C(=O)O)o2)C1=O (stereo not given)	n	n	101	+	n	n
Cc1ccc(N(CC(=O)NN=C2CCN(C)CC2)S(=O)(=O)c2ccc(C)cc2)cc1	n	n	n	n	n	n
Cc1ccc(C(=O)c2sc(Nc3ccccc3)c(C#N)c2N)cc1	n	n	n	n	n	n
O=C(O)c1ccc(NS(=O)(=O)c2ccc3c(c2)C2C=CCC2C(c2ccccc2F)N3)cc1 (stereo not given)	n	n	n	+	n	n
N#Cc1nc2ccccc2n1OCc1ccccc1	x	x	x	x	n	x
C#CCN1C(=O)S/C(=C\c2ccc(-c3ccc(C(=O)O)cc3C)o2)C1=O	n	x	76	+	n	x
N#CCCN1CCN(C(=S)c2ccc(-c3ccc(Cl)c(Cl)c3)o2)CC1	67	n	n	n	n	n
Cc1c(OC(=O)c2ccc([N+](=O)[O-])cc2)c2c(c[n+]1C)COC(C)(C)OC2	103	n	n	n	n	n
